Measured values taken from PubChem BioAssay (NCI).
Compounds without any hit were thinned out: in the full panel of roughly 83,000, 20% have a hit.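 Growth was measured after 48 h exposure to one concentration of compound in 96-well plates. Values under 10 count as active.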 Calls of active or inactive are those of the source.

System: RPMI-8226 leukemia
Assay: NCI-60 one-dose screen, 48 h (100 = growth as untreated, 0 = no growth, -100 = all killed)
Conditions: 10 µM unless noted

| SMILES | growth |
| --- | --- |
| Cc1cc(NCCCNc2ccnc3cc(Cl)ccc23)nc(Nc2ccc(C(=O)N3CCCCC3)cc2)n1 | -11.1% (active) |
| CC/C(=C(/c1ccc(O)cc1)c1ccc(OCCN2CCCCC2)cc1)c1ccc(OC)cc1 | 62.6% (inactive) |
| O=C(Nc1cccnc1Nc1ccccc1)c1cn(Cc2cccc(Oc3ccccc3)c2)nn1 | 57.2% (inactive) |
| Clc1cccc(C2Cc3cnccc3-c3[nH]c4ccncc4c32)c1 (stereo not drawn) | 14.1% (inactive) |
| C=C1C(=O)O[C@H]2[C@H]1CC/C(COC(=O)NCc1ccc(Cn3c(=O)sn(-c4ccccc4)c3=O)cc1)=C\CC[C@@]1(C)O[C@@H]21 | 1.88% (active) |
| O=C(NCCCCCCNC(=O)OCc1ccc2c(Cl)cc(Cl)c(O)c2n1)OCc1ccc2c(Cl)cc(Cl)c(O)c2n1 | -17.4% (active) |
| C/C(Cc1ccc(Cl)cc1)=C(\c1ccc(OCCN2CCCCCC2)cc1)c1ccc(OC(=O)c2ccccc2)cc1 | -24.6% (active) |
| CC(O)CNC(Cc1ccccc1)c1ccc2c(c1)OCO2 (stereo not drawn) | 90.3% (inactive) |
| OC1(c2ccccc2)c2ccccc2N(c2ccccc2)c2ccc(Cl)cc21 (stereo not drawn) | -6.58% (active) |
| O=C(Cc1ccc(/C=C/C(=O)c2ncc[nH]2)cc1)Nc1cc(F)c(F)c(F)c1 | 0.541% (active) |
| C/C(=N\Nc1ccccc1)c1ccc(NC2=CC(=O)c3ccccc3C2=O)cc1 | 64.3% (inactive) |
| O=S(=O)(Nc1ccc2ccccc2c1)c1ccc(-c2cnc(C3CC3)o2)cc1 | 12% (inactive) |
| O=c1c2ccccc2n(C[C@H]2CO2)c2ccccc12 | 1.45% (active) |
